PubChem BioAssay AID1851 (National Center for Advancing Translational Sciences (NCATS), 2009)
Where “and” joins values, the source holds several entries; their conditions need not be identical. Identical values can stand only once. Hit rate of the full screen: of about 16,000 compounds, about 5,800 (36%) were called active. Inconclusive results (about 23%) are left out. Calls follow the shape of the dose curve; as a rule, active = well fitted curve in the direction sought with a large enough effect; inconclusive = small, poorly fitted or top-dose-only effect, or effect the other way; inactive = no such curve, though single readings can be large or run the other way. This is one part of the list. Some structures have more than one record in an assay (separate samples or runs), and their calls can disagree.

Target: Cytochrome P450 2C19 (Homo sapiens) (UniProt P33261)
Assay: Cytochrome panel assay with activity outcomes
Settings: recombinant CYP, pro-luciferin dealkylation, luminescence, p450-cyp2c19; series mostly up to 57.1 µM; activity, negative = inhibition: at the top concentration
% is scaled to controls: 0 for no effect and ±100 for the full control effect.

Cytochrome P450 2C19 (Homo sapiens), sequence (P33261 whole entry, looked up): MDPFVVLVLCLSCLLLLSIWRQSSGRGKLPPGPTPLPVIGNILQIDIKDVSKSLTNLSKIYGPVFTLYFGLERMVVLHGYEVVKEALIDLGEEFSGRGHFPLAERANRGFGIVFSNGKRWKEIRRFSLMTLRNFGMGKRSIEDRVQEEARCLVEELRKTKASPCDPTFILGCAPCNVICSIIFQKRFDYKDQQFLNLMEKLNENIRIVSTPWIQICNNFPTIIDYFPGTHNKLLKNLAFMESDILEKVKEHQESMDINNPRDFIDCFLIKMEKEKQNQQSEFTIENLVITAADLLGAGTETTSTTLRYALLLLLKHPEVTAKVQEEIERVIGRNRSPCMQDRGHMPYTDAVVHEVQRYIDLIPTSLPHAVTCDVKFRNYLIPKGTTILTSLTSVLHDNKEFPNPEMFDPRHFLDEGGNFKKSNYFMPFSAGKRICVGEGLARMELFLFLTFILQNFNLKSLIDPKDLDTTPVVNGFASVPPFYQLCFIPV

Structure (SMILES) | activity, negative = inhibition | AC50
COc1ccc(Cl)cc1NC(=O)NCCCl |  | 20 µM (active)
CN1CCc2cc(O)cc3c2[C@H]1Cc1ccc(O)c(O)c1-3 | -16.9% (inactive) | 
CCOP(=O)(OCC)C(NC(C)=O)C(Cl)(Cl)Cl (centres undefined) | -27% (inactive) | 
O=C(c1ccco1)N1CCC[C@@]2(CCN(Cc3ccncc3)C2)C1 |  | 2.51 µM (active)
c1cc(CN2CC3(CCNCC3)C2)ccn1 | -40.1% (inactive) | 
C[C@@H]1O[C@@H](O[C@H]2C[C@@H](O)[C@]3(CO)[C@@H]4[C@@H](O)C[C@]5(C)[C@H](C6=CC(=O)OC6)CC[C@@]5(O)[C@H]4CC[C@@]3(O)C2)[C@H](O)[C@H](O)[C@@H]1O | -5.19% (inactive) | 
CCNC(C)(C)[C@@H](SS)c1ccc(Br)cc1 | -70.9% [at 11.4 µM] (inactive) | 
C=C(C)[C@H]1CN[C@H](C(=O)O)[C@@H]1CC(=O)O | 28% (inactive) | 
O=C(O)CC[N+](=O)[O-] | 37.9% (inactive) | 
CC(=O)[C@]1(O)CC[C@@H]2[C@H]3C[C@@H](C)C4=CC(=O)CC[C@@]4(C)[C@H]3[C@@H](O)C[C@]21C | -31.5% [at 11.4 µM] (inactive) | 
Clc1cccc(N2CCNCC2)c1 | 17.9% (inactive) | 
C[C@H](Br)C(=O)c1ccc2cc(Br)c3ccccc3c2c1 | -42.1% [at 11.4 µM] (inactive) | 
CC(C)[C@@H]1CN[C@H](C(=O)O)[C@@H]1CC(=O)O | -4.7% (inactive) | 
COc1ccccc1CN1CCCC2(CCN(C(=O)Oc3ccccc3)CC2)C1 |  | inactive
O=C(C[C@H](c1ccccc1)c1c(O)c2ccccc2oc1=O)c1ccccc1 | -17.3% [at 11.4 µM] (inactive) | 
N#CCCCC[N+]12CN3CN(CN(C3)C1)C2 | 19.8% [at 11.4 µM] (inactive) | 
Cc1cc(C)c(-n2c(O)c(C=NCCN3CCOCC3)c(=O)[nH]c2=O)c(C)c1 | -7% (inactive) | 
O=C(COc1ccc2ccccc2c1)N1CCN(CC2CC3C=CC2C3)CC1 (centres undefined) |  | 10 µM (active)
O=C(Nc1ccccc1)N1CCC2(CC1)CCN(C(=O)Oc1ccccc1)CC2 | -36.7% (inactive) | 
C[C@@H](COc1ccccc1)N(CCCl)Cc1ccccc1 |  | 10 µM (active)
Cc1ncsc1CCCl |  | 7.94 µM (active)
N[C@H](Cc1c[nH]c2ccccc12)P(=O)(O)O | 13.8% [at 11.4 µM] (inactive) | 

Structure (SMILES) | activity, negative = inhibition | AC50
O=S1(=O)N(CCN2CC=C(c3c[nH]c4cc(F)ccc34)CC2)c2cccc3c2N1CCC3 |  | 6.31 µM (active)
CC(C)(C)C(=O)CP(=O)(O)O | 34.5% [at 11.4 µM] (inactive) | 
Cc1nc(N)sc1CCN | -29.1% (inactive) | 
CN1[C@@H]2CC[C@H]1CC(NC(=O)c1nn(C)c3ccccc13)C2 (some centres undefined) |  | inactive
O=C(c1ccccc1)[C@H]1[C@H](c2ccccc2[N+](=O)[O-])N1C1CCCCC1 (some centres undefined) | -82.8% [at 11.4 µM] (inactive) | 
N=C1c2ccccc2CN1NC(=O)c1ccc(Cl)cc1 | 1.92% (inactive) | 
N[C@H](CCl)C(=O)O | -7.13% (inactive) | 
CCN1C[C@]2(COC(=O)c3ccccc3N3C(=O)C[C@H](C)C3=O)CC[C@H](OC)[C@@]34[C@@H]5C[C@H]6[C@H](OC)[C@H]5[C@](O)(C[C@@H]6OC)[C@@](O)([C@@H](OC)[C@@H]23)[C@@H]14 | 3.08% (inactive) | 
O=P(Nc1ccccc1)(Nc1ccccc1)Oc1cccc(Cl)c1 |  | 5.01 µM (active)
CCCN(C/C=C\I)[C@@H]1CCc2ccc(O)cc2C1 |  | 1 µM (active)
CCCN1CCc2cc(O)cc3c2[C@H]1Cc1ccc(O)c(O)c1-3 | -21.6% (inactive) | 
C[C@@H](Cc1ccc(OCC(=O)O)cc1)NC[C@H](O)c1cccc(Cl)c1 |  | inactive and 5.01 µM (active)
Fc1ccc(C(OCCN2CCN(C/C=C\c3ccccc3)CC2)c2ccc(F)cc2)cc1 |  | 7.94 µM (active)
CC(=O)O[C@H]1C[C@@H](O[C@@H]2[C@H](C)O[C@H](O[C@@H]3[C@H](C)O[C@H](O[C@@H]4CC[C@@]5(C)[C@@H](CC[C@]6(C)[C@]5(C)C[C@H](O)[C@]5(C)[C@@H](C7=CC(=O)OC7)CC[C@@]56O)C4)C[C@@H]3O)C[C@@H]2O)O[C@@H](C)[C@H]1O[C@H]1O[C@@H](CO)[C@@H](O)[C@@H](O)[C@@H]1O | 15.7% [at 25.6 µM] (inactive) | 
C=C1CC[C@H](O)C/C1=C/C=C1\CCC[C@]2(C)[C@H]1CC[C@H]2[C@@H](C)CCCC(C)C | -6.46% [at 25.6 µM] (inactive) | 
O=C(Oc1ccccc1)N1CCC2(CCCN(Cc3ccccc3)C2)CC1 | -12.9% (inactive) | 
CCCCC/C=C\C/C=C\C/C=C\C/C=C\CCCC(=O)NCC(=O)O | -19% (inactive) | 
CC(=Nc1c(C)n(C)n(-c2ccccc2)c1=O)c1c(O)n(Cc2ccccc2)c(=O)[nH]c1=O | -15.7% (inactive) | 
N=C(N)c1ccc(-c2ccc(-c3ccc(C(=N)N)cc3)o2)cc1 | 37% [at 11.4 µM] (inactive) | 
O=S(=O)(O)/C(=C\c1ccccc1)c1ccccc1 (tested in a mixture with another compound) | -40.3% [at 11.4 µM] (inactive) | 
Cc1sc(NC(=O)C2C3CCC(O3)C2C(=O)O)c(C(=O)OC(C)C)c1-c1ccc(Cl)cc1 (centres undefined) |  | 14.1 µM (active)
C[C@@]12CC[C@@H]3[C@H](CCC4=CC(=O)CC[C@]43C)[C@@H]1CC[C@@H]2C(=O)Cn1cnc2c(=S)nc[nH]c21 | -3.21% [at 11.4 µM] (inactive) | 
